# Compound activity deposited in PubChem BioAssay by National Center for Advancing Translational Sciences (NCATS).
# In the library only some 9% were active in any assay of this set; here they are far more common.
# JMJD2A Tudor: qHTS Assay for Inhibitors of JMJD2A-Tudor Domain; Lysine-specific demethylase 4A (Homo sapiens), O75164; Potency, µM (doses to about 114 µM), without a hit: at the highest dose activity change, negative = inhibition, actives largely listed as inhibitors; AlphaScreen JMJD2A-Tudor / H3K4me3 peptide binding; hit rate 4.4% among 390,000; further: on the % scale 0 is the no-effect control and ±100 the full control effect; nearly all actives have a fitted effect of over 50% in size
# G9a inh: qHTS Assay for Inhibitors of Histone Lysine Methyltransferase G9a. Potency, µM (doses to about 102 µM), inactives show at the highest dose activity, negative = inhibition, most hits filed as inhibitors. Histone-lysine N-methyltransferase EHMT2 (Homo sapiens), Q96KQ7. hit rate 8.8% among 350,000. G9a H3K9 monomethylation, AlphaScreen, 2 h; further: on the % scale 0 is the no-effect control and ±100 the full control effect; nearly all actives have a fitted effect of over 75% in size
#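 Compounds were preincubated with 20 nM G9a for 15 min, after which biotinylated H3K9 peptide (500 nM) and SAM (20 uM) started a 2 h room-temperature reaction. Monomethylated product was quantified by antibody-based AlphaScreen chemiluminescence.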
# HP1b chromo inh: HTS for Inhibitors of HP1-beta Chromodomain Interactions with Methylated Histone Tails. Chromobox protein homolog 1 (Homo sapiens), P83916. AlphaScreen HP1-beta / biotin-H3K9me3 peptide binding. Potency, µM (top dose mostly 114 µM), for inactives: at the highest dose activity change, negative = inhibition, usual class: inhibitors. hit rate 0.56% among 390,000; further: nearly all actives have a fitted effect of over 70% in size
#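 Compound inhibition of the preformed complex between 50 nM HP1-beta and 50 nM biotinylated H3K9me3 peptide was read by AlphaScreen. Buffer was PBS pH 7.4 with 0.01% Tween-20. Incubations ran 30 min at room temperature, with 10 ug/mL donor/acceptor beads.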
# 12-LOX inh: Primary qHTS assay for inhibitors of human arachidonate 12S-lipoxygenase (ALOX12): Round 2; purified 12hLO, xylenol orange hydroperoxide absorbance; Potency, µM (series often up to 108 µM), for inactives: top-dose activity change, negative = inhibition, actives largely listed as inhibitors; hit rate 1.1% among 580,000; further: on the % scale 0 is the no-effect control and ±100 the full control effect
#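 Purified human 12hLO at 150 nM in 25 mM Hepes, 0.01% Triton X-100, pH 7.0, preincubated 15 min at room temperature with compound. Reaction started with 40 uM arachidonic acid, 30 min at room temperature. Hydroperoxide measured by Fe-xylenol orange, 573/405 nm absorbance ratio.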
# PLK1 PBD inh: qHTS for Inhibitors of PLK1-PDB (polo-like kinase 1 - polo-box domain): Primary Screen; Plk1 PBD binding of FITC phosphopeptide, fluorescence polarization; Potency, µM, without a hit: max response, negative = inhibition, actives largely listed as inhibitors; hit rate 2.8% among 360,000; AID 720504, 2013; further: series mostly up to about 57 µM; on the % scale 0 is the no-effect control and ±100 the full control effect; nearly all actives have a fitted effect of over 65% in size
# BAZ2B block: qHTS Assay for Inhibitors of BAZ2B; Bromodomain adjacent to zinc finger domain protein 2B (Homo sapiens), Q9UIF8; AlphaScreen BAZ2B-H3K14Ac peptide displacement; Potency, µM (highest dose often 114 µM), inactives show at the top dose activity change, negative = inhibition, hits mostly inhibitors; hit rate 4.4% among 360,000; AID 504333, 2011; further: on the % scale 0 is the no-effect control and ±100 the full control effect; nearly all actives have a fitted effect of over 60% in size
#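 AlphaScreen displacement of biotin-H3(5-23)K14Ac peptide (50 nM final) from BAZ2B (50 nM final) in PBS pH 7.4, 0.01% Tween-20; complex preformed 30 min RT, then compounds (top 110 uM) 30 min RT, beads 20 min dark.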
# * hit, by the source's call; ? = inconclusive; . = not tested or not shown; [ ] = dose if it differs, or a comment. The call rests on the fitted dose curve; in most records, active means well fitted curve in the direction sought with a large enough effect; inconclusive means small, poorly fitted or top-dose-only effect, or another doubt; inactive means no such curve, though single readings can be large; an effect the other way counts as inactive or inconclusive. Potency means the concentration at half of the fitted maximal effect.
SMILES,JMJD2A Tudor,G9a inh,HP1b chromo inh,12-LOX inh,PLK1 PBD inh,BAZ2B block
Cc1ccc(-c2nc3ccccc3c(=O)n2Cc2ccccc2)cc1,4.3%,-1.4%[59 µM],66.3%,-12.5%,6.6%,10.1%
Cc1ccc(CSCC(=O)Nc2cc(S(=O)(=O)N3CCOCC3)ccc2OC(C)C)cc1,-9.6%,50.1µM*,43.3%,?,0.6%,?
O=C(CNCC1CCCCC1)Nc1ccccc1N1CCCCC1,-75.6%[57.1 µM],?,-25.0%,?,-12.5%,?
Cc1cc(C)cc(CN2CCC3(CC2)Cc2ccccc2CNC3=O)c1,.,.,.,-0.8%[6.33 µM],.,.
CCOC(=O)c1c(NC(=O)CCN2CCOCC2)sc(C)c1-c1ccccc1,?,?,0.3%,1.5%,-14.2%,-36.2%
COc1ccccc1Nc1cc(N2CCOCC2)c2nonc2c1[N+](=O)[O-],0.7%,-36.7%,23.2%,-5.8%,-9.1%,-16.0%
Cn1cccc1/C=C(\C#N)C(N)=S,-23.5%,50.1µM*,-16.8%,0.0%,1.2%,?
CC(=O)NNC(=O)c1sc(=S)n2c1[nH]c(=O)c1sccc12,79.4µM*,12.6µM*,?,?,21.2µM*,-22.9%
NS(=O)(=O)c1ccc(NC2=CC(=O)C(=O)c3ccccc32)cc1,22.4µM*,.,-8.2%,?,26.7µM*,?
Cc1ccc(CSCc2ccc(C(=O)O)o2)cc1,-20.5%,-4.0%,31.8%,0.3%,-10.7%,-5.7%
COc1ccc(C(=O)Nc2nnc(C3=COCCO3)o2)cc1OC,50.1µM*,42.8%,53.1%,11.3%,-1.1%,15.8µM*
COc1cc(/C=C2/C(=O)CNC2=O)ccc1O,7.2%,44.7µM*,25.8%,-27.2%,29.0%,-12.3%
CCOc1ccc(CCNC(c2cccc(Cl)c2)c2nnc(-c3ccccc3)o2)cc1OCC (configuration not stated),-6.2%,34.0%[59 µM],42.5%,-7.1%,.,-2.3%
CCOC(=O)c1cc(-c2ccccc2)sc1NC(=S)Nc1cccc(C)n1,-12.1%,.,14.7%,20µM*,-0.5%,-6.7%
Cc1cc2[nH]c(=S)[nH]c2cc1C,?,1.78µM*,39.8µM*,?,5.97µM*,-7.4%
C/C(=N/NS(=O)(=O)c1cccc([N+](=O)[O-])c1)c1ccc2c(c1)OCO2,-4.8%,31.6µM*,20.2%,0.5%,-25.2%,-38.1%
COc1ccc(OC)c2cc3ccccc3cc12,?,.,?,?,2.67µM*,.
Nc1nncn1C(=O)c1cccs1,-18.9%,?,12.6%,-1.9%[57.4 µM],-16.7%,?
Nc1nc2c(s1)C(c1cccc(Cl)c1Cl)CC(=O)N2 (configuration not stated),.,.,.,20µM*,.,.
Cc1cc(C)c(NC(=O)CN2CCN(C)CC2)c(C)c1,-6.3%,-30.6%,35.4%,6.7%[57.4 µM],-7.4%,-1.3%
COc1cccc(CN2CCN(C(=S)NCc3ccc(Cl)cc3)CC2)c1,-25.0%,?,27.9%,-3.1%,-1.3%,-27.3%
CN(CC(=O)Nc1cccc(F)c1)C(=O)c1ccc(N2CCCC2)c([N+](=O)[O-])c1,?,50.1µM*,-21.6%,-0.2%,6.6%,?
COC(=O)c1c(-c2cccs2)csc1NC(=O)c1ccc(OC)c(OC)c1,-32.8%,2.82µM*,?,-23.6%,.,-26.7%
CC(=O)Nc1ccc(-c2nc(N3CCCC3)sc2C)cc1,.,.,.,5.62µM*,.,.
Cc1ccc(N2CCN(C(=S)c3ccc(-c4cccc([N+](=O)[O-])c4)o3)CC2)cc1,?,8.91µM*,?,?,29.9µM*,?
SMILES,JMJD2A Tudor,G9a inh,HP1b chromo inh,12-LOX inh,PLK1 PBD inh,BAZ2B block
O=C(Nc1cccc(-c2nnc3n2CCCC3)c1)c1ccn[nH]1,.,.,.,14.9%,.,.
CCN1CCN(CCNC(=O)c2ccc(/C=C3/Sc4ccccc4N(Cc4ccccc4C)C3=O)cc2)CC1,-35.3%[11.4 µM],?,-19.1%,?,-9.1%,?
CCOc1ccc(CN2CCSCC2)cc1,3.55µM*,?,?,?,9.5%,?
CCCCn1c(N)c(N(CC(C)C)C(=O)Cc2ccc3c(c2)OCCO3)c(=O)[nH]c1=O,-9.5%,50.1µM*,26.2%,?,-2.2%,-3.8%
COC(=O)C(Cc1ccccc1)NC(=O)CNS(=O)(=O)c1ccc(Br)cc1 (configuration not stated),-4.7%,25.5%,3.4%,-8.5%,-8.3%,5.4%
Cc1oc(-c2cccs2)nc1CS(=O)CC(=O)NCCc1ccccc1 (configuration not stated),-25.7%,50.1µM*,20.6%,-6.7%[57.4 µM],?,-24.9%
Cc1cccc(CNC(=O)C2CCN(C(=O)c3ncn4c3COC(c3ccc(F)cc3)C4)CC2)c1 (configuration not stated),.,.,.,32.8%,.,.
Cc1ccc(-c2nn(-c3ccc(F)cc3)cc2C(=O)N(C)CC(=O)Nc2ccc(N3CCOCC3)cc2)cc1,-6.5%,39.8µM*,10.3%,-7.5%,3.0%,-5.2%
COc1ccc(N2CCN(CCCNC(=O)c3nnc(Cc4ccc(F)cc4)o3)CC2)cc1,-8.2%,-50.7%[59 µM],6.6%,-20.0%,.,35.5µM*
CCCOc1ccc(OCCOCCN2CCc3ccccc3C2)cc1,3.55µM*,10µM*,?,?,-0.1%,50.1µM*
COc1ccc(OC)c(-c2cc(C(=O)N3CCN(c4ncccn4)CC3)c3ccccc3n2)c1,-4.0%,?,10.9%,-3.5%,-10.4%,3.0%
